Screening data from PubChem.
In the library only some 9.2% were active in any assay of this set; here they are far more common.
SMN2 splice up = increases expression of the SMN2 splice variant; HEK293 SMN2-luciferase splicing reporter, luminescence, 30-36 h; 210,000 tested, 2.8% active; Potency, µM (highest dose often 46.1 µM), inactives show at the top dose activity change, positive = activation, hits mostly activators; AID 1458; further: % of control where 0% means no effect; nearly all actives have a fitted effect of over 55% in size
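HEK293 cells carry an SMN2 […]–luciferase reporter in which exon 7 inclusion puts luciferase in frame. Cells were plated 10-12 h before compound addition, then incubated 30-36 h at 37C. ONE-Glo luminescence was read; sodium butyrate at 4.5 mM final served as control.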
ELG1 genotox = genotoxicity induction in ELG1-luciferase HEK293T cells; HEK293T ELG1-luciferase reporter, luminescence, 16 h; Potency, µM (titrated, usually from 46 µM), for inactives: at the highest dose activity change, positive = activation, hits mostly activators; 330,000 tested, 1.3% active; AID 504466; further: % of control where 0% means no effect; nearly all actives have a fitted effect of over 60% in size
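16 hr compound incubation (37 °C, 5% CO2) of HEK293T cells carrying luciferase-tagged ELG1; luciferase then measured by ONE-Glo luminescence after 30 min at RT.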
FLuc counter = counter-screen for miR-21 project: firefly luciferase inhibitors or activators. P08659. purified FLuc, Km substrates, luminescence inhibition. Potency, µM (doses to about 57.5 µM), without a hit: top-dose activity change, negative = inhibition, usual class: inhibitors. 360,000 tested, 6.9% active. AID 588342;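 further: plate controls were vehicle for no effect and reference inhibitor for full effect; nearly all actives have a fitted effect of over 55% in size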
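Biochemical qHTS of compounds, final roughly 60 µM downward over six points, against 10 nM purified firefly luciferase using Km concentrations of substrates (10 uM D-luciferin, 10 uM ATP) in Tris acetate pH 7.5 buffer; luminescence output.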
NPC1 promoter act = NPC1 promoter activation; AID 485313; 320,000 tested, 2.4% active; Huh7 NPC1 promoter luciferase reporter, 24 h; Potency, µM (doses to about 9.22 µM), without a hit: top-dose activation, usual class: activators; further: % of control where 0% means no effect; nearly all actives have a fitted effect of over 60% in size
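In 1536-well qHTS, Huh7 cells harboring an NPC1 promoter–luciferase construct received compound for 24 h; activation was quantified by luminescence following luciferase reagent addition.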
Rab9 prom act = Rab9 promoter activation; Huh7 Rab9 promoter-luciferase reporter, luminescence, 24 h; Potency, µM (highest dose often 9.22 µM), for inactives: at the highest dose activation, negative = inhibition, most hits filed as activators; 320,000 tested, 2.8% active; further: % of control where 0% means no effect; nearly all actives have a fitted effect of over 60% in size
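Cell-based reporter: Huh7 stable for Rab9 promoter-driven luciferase, plated in reduced-serum medium with 10% FBS at 1500 cells/well, compound-treated 24 h at 37 °C, luminescence read after 10 min reagent.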
ELG1 repair inh = blocks ELG1-dependent DNA repair in HEK293T cells. HEK293T ELG1-luciferase reporter, luminescence, 16 h; DNA damage induced by 5-fluorouridine. Potency, µM (top dose mostly 46.1 µM), for the others: at the highest dose activity change, negative = inhibition, hits mostly inhibitors. 330,000 tested, 2.3% active; further: on the % scale 0 is the no-effect control and ±100 the full control effect; nearly all actives have a fitted effect of over 55% in size
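Step one: seed 2,000 cells per well. Step two: pin-transfer compound or DMSO alongside 5-fluorouridine. Step three: incubate 16 hr, 37 °C, 5% CO2. Step four: add ONE-Glo, wait 30 min, read luminescence.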
ELG1 FLuc counter = luciferase inhibition in cell-free luciferin readout for ELG1 hits; shares compounds with ELG1 repair inh; cell-free firefly luciferase luminescence counter-screen, ViewLux; Potency, µM (top dose mostly 46.1 µM), without a hit: top-dose activity change, negative = inhibition, hits mostly inhibitors; 350 tested, 3% active; further: on the % scale 0 is the no-effect control and ±100 the full control effect
ELG1-Luc inh = inhibits ELG1-dependent DNA repair in HEK293T cells, confirmed; 670 tested, 68% active; shares compounds with ELG1 repair inh; Potency, µM (highest dose often 46.1 µM), without a hit: at the top dose activity change, negative = inhibition, most hits filed as inhibitors; HEK293T ELG1-luciferase levels, luminescence; cells co-treated with 5-fluorouridine; AID 624248; further: on the % scale 0 is the no-effect control and ±100 the full control effect; nearly all actives have a fitted effect of over 55% in size
Target sequence (Q96QE3 whole entry, looked up): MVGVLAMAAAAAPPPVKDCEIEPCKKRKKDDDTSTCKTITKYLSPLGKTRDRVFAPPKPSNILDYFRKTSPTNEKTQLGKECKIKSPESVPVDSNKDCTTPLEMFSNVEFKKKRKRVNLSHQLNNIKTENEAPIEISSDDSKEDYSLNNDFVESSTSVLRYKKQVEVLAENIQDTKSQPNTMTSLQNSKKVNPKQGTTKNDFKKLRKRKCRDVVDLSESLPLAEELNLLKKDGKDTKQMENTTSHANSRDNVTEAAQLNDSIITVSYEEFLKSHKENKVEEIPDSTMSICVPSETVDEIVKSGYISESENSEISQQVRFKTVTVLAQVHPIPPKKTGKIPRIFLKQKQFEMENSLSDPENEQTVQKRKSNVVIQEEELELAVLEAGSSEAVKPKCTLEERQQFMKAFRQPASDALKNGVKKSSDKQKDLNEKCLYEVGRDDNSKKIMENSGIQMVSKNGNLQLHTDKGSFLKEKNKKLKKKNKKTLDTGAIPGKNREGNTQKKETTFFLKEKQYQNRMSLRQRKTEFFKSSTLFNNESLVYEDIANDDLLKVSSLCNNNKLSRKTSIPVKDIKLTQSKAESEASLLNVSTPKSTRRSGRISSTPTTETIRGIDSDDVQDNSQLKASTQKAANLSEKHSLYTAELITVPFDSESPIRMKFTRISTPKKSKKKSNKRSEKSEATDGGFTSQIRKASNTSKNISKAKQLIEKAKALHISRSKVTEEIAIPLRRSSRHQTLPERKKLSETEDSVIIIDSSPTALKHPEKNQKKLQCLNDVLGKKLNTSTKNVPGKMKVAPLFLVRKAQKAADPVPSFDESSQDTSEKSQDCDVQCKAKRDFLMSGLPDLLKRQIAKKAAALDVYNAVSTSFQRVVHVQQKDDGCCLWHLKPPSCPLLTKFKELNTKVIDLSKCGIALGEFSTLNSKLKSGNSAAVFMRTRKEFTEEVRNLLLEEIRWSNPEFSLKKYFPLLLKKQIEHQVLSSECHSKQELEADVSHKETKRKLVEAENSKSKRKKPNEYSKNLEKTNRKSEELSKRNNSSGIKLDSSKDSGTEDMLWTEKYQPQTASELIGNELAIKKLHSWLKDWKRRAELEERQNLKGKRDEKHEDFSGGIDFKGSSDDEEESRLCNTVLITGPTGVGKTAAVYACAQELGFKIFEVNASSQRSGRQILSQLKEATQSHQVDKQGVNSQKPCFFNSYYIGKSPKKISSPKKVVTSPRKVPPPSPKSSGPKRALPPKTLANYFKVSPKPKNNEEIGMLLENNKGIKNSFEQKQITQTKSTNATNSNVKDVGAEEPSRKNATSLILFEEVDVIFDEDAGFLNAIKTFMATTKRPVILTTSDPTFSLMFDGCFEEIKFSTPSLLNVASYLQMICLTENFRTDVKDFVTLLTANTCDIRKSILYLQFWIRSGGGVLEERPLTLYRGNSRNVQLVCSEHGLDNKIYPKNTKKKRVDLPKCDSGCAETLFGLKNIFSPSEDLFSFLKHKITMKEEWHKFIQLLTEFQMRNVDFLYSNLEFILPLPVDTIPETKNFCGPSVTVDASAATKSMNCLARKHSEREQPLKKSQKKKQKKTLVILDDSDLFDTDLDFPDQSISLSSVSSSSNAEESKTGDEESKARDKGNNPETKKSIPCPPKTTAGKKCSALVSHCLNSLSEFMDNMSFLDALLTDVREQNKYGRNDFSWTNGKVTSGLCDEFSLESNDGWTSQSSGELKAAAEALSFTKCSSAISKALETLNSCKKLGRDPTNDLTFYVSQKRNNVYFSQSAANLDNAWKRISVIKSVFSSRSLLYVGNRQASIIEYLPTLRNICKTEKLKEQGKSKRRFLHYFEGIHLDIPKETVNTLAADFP
ELG1-Luc MMS = confirmation of human ELG1 repair inhibitors, MMS stimulated; 670 tested, 53% active; shares compounds with ELG1 repair inh; HEK293T luciferase-tagged ELG1 level, MMS stimulated; Potency, µM (highest dose often 46.1 µM), inactives show top-dose activity change, negative = inhibition, usual class: inhibitors; AID 624249; further: on the % scale 0 is the no-effect control and ±100 the full control effect; nearly all actives have a fitted effect of over 60% in size
ELG1 5-FU = confirmation of ELG1 repair inhibitors: viability with 5FU; AID 624250; cell viability with 5-FU, ELG1-dependent repair; 670 tested, under 10 active; shares compounds with ELG1 repair inh; Potency, µM (series often up to 46.1 µM), for the others: top-dose activity change, negative = viability loss, actives largely listed as cytotoxic;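 further: ELG1-luc HEK293T cells cotreated with 5-fluorouridine at 10 µM final; viability measured 16 h after compound addition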
ELG1 MMS viab = confirmation of ELG1 repair inhibitors: viability with MMS; shares compounds with ELG1 repair inh; Cell viability with MMS, ELG1-dependent DNA repair; Potency, µM (series often up to 46.1 µM), for inactives: top-dose activity change, negative = viability loss, actives largely listed as cytotoxic; 670 tested, 33% active;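 further: ELG1-luc HEK293T cells co-treated with 10 µM MMS; viability read 16 h after compound addition; on the % scale 0 is the no-effect control and ±100 the full control effect; nearly all actives have a fitted effect of over 60% in size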
Cell viab unstim = counter-screen for ELG1 repair inhibitors: unstimulated cell viability; Potency, µM (titrated, usually from 45.9 µM), for inactives: at the highest dose activity change, negative = loss of viability, most hits filed as cytotoxic; shares compounds with ELG1 repair inh; 900 tested, 8% active; cell viability counter-screen, unstimulated, luminescence;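 further: compound exposure lasted 16 hours before reading; on the % scale 0 is the no-effect control and ±100 the full control effect; nearly all actives have a fitted effect of over 55% in size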
FLuc enzyme = counter-screen for ELG1 repair inhibitors: firefly luciferase inhibition. shares compounds with ELG1 repair inh. purified firefly luciferase, luminescence counter-screen. Potency, µM (highest dose often 57.5 µM), without a hit: top-dose activity, negative = inhibition, most hits filed as inhibitors. 350 tested, 10% active. AID 624253; further: on the % scale 0 is the no-effect control and ±100 the full control effect
* hit, by the source's call; ? = inconclusive; . = no result shown; [ ] = remark or other dose. The call rests on the fitted dose curve; in most records, active means well fitted curve in the direction sought with a large enough effect; inconclusive means small, poorly fitted or top-dose-only effect, or another doubt; inactive means no such curve, though single readings can be large; an effect the other way counts as inactive or inconclusive. Potency means the concentration at half of the fitted maximal effect.

SMILES	SMN2 splice up	ELG1 genotox	FLuc counter	NPC1 promoter act	Rab9 prom act	ELG1 repair inh	ELG1 FLuc counter	ELG1-Luc inh	ELG1-Luc MMS	ELG1 5-FU	ELG1 MMS viab	Cell viab unstim	FLuc enzyme
CCOc1ccc(N(CC(=O)N2CCCCCC2)S(=O)(=O)c2ccc(C)cc2)cc1	.	-8%	1%	6%	-2%	-3%	.	.	.	.	.	.	.
Cc1ccc(-c2cc(C(=O)NCc3cccs3)no2)cc1	22%	?	-10%	?	2µM*	?	54%	.	.	.	.	9%	?
COc1cc(NC(=O)CCc2c(C)n(C)c3cc(-c4ccccc4C)nn3c2=O)cc(OC)c1OC	.	.	-1%	.	.	.	.	.	.	.	.	.	.
Cc1nn(-c2ccc(F)cc2)c(Cl)c1C(=O)N(C)CC(=O)Nc1cccc(F)c1	.	-6%	5%	-8%	-10%	?	.	.	.	.	.	.	.
Cc1cccc(NC(=O)C2CCN(c3ncnc4c3nc3n4CCCCC3)CC2)n1	.	-3%[9.26 µM]	-2%	-6%	5%	1.8µM*	5%	5µM*	?	?	-11%	?	-5%
C=CCN(C)CCCNC(=O)/C=N/O	-1%	0%	0%	-4%	-3%	9%	.	.	.	.	.	.	.
COc1ccc(Nc2cc(C)nc(N)n2)cc1	.	13%	?	22%	?	?	.	.	.	.	.	.	.
CCc1ccccc1NC(=O)CN1CCN(CC(=O)Nc2cc(C)ccc2OC)CC1	.	-12%	1%	-1%	-15%	1.6µM*	.	?	2.2µM*	7%	2.5µM*	-7%	.
COc1cccc(CN(C(=O)c2cc3ccccc3oc2=O)C2CCS(=O)(=O)C2)c1 (configuration not stated)	.	14%	?	16%	20%	?	.	.	.	.	.	.	.
CN(C)c1ccnc2sc3c(=O)n(-c4ccccc4)cnc3c12	17%	-13%	0%	1%	0%	12µM*	12%	16µM*	?	14%	0%	?	-10%
Cc1c(C(=O)Nc2ccc(F)cc2)oc2ccc(S(=O)(=O)N3CCC4(CC3)OCCO4)cc12	-47%	-15%	3%	0%	-7%	12µM*	?	7.1µM*	22µM*	?	25µM*	?	-3%
COc1ccc(OC)c(/C(C)=N/Nc2ccc(C(=O)O)cc2)c1	.	?	-2%	3%	14%	?	.	.	.	.	.	.	.
C/C(=N/NC(=O)c1cc(-c2ccc(Cl)s2)[nH]n1)c1ccco1	.	2%	?	-2%	8%	11%	.	.	.	.	.	.	.
O=C(Nc1cnn(Cc2ccc(F)cc2)c1)c1cnn2c(C(F)F)cc(-c3ccccc3)nc12	.	-7%	-5%	-9%	-5%	2.3µM*	?	5µM*	13µM*	?	?	?	-11%
Cn1cc(C(=O)N/N=C/c2c(O)ccc3ccccc23)ccc1=O	-93%	?	-17%	-34%	-41%	2.3µM*	.	?	3.1µM*	-15%	14µM*	?	.
Nn1c(SCC(=O)Nc2nccs2)nnc1C1CC1	.	-5%	-1%	-4%	5%	1%	.	.	.	.	.	.	.
Cc1ccc(OCc2nc(-c3cccnc3)no2)cc1C	15%	11%	?	14%	17%	?	.	.	.	.	.	.	.
Cc1ccc(C)c(-c2csc(NC(=O)c3cnccn3)n2)c1	-32%	8%	1%	0%	-4%	?	.	.	.	.	.	.	.
COc1ccc2nc3oc(C(=O)N(C)c4ccc(Cl)cc4)cc3cc2c1	14%	.	7%	.	.	.	.	.	.	.	.	.	.
O=c1[nH]c(C2CCN(S(=O)(=O)c3ccccc3)CC2)nc2c1nnn2Cc1ccccc1	.	0%	-5%	-5%	0%	1%	.	.	.	.	.	.	.
CCn1c(C)cc(C(=O)COC(=O)c2cccnc2SC)c1C	.	2.3µM*	.	.	.	?	.	.	.	.	.	12%	.
CCCCCNCc1cccc(Br)c1	-14%	1%	11%	-2%	-9%	-2%	.	.	.	.	.	.	.
CCn1c(SCC(=O)c2ccc(O)c(O)c2)nnc1-c1ccccc1OC	5%	0%	-17%	-1%	-1%	-13%	.	.	.	.	.	.	.
Cc1ccc(S(=O)(=O)N2CCCCC2c2cccnc2)c(C)c1C (configuration not stated)	.	-9%	1%	-2%	9%	0.82µM*	1%	0.014µM*	14µM*	-1%	20µM*	?	3%
COc1cc(-c2cc(C(=O)Nc3ccc(S(=O)(=O)NCc4ccco4)cc3)c3ccccc3n2)cc(OC)c1OC	.	-6%	2%	-5%	-6%	2.6µM*	.	2µM*	4µM*	?	-2%	-18%	.
Cc1cc(C)cc(NC(=O)N2CCCC2C(=O)Nc2ccc(-n3cnnn3)cc2)c1 (configuration not stated)	9%	-1%	0%	0%	1%	?	.	?	-8%	?	-1%	2%	.
O=S1(=O)[C@H]2C[C@H](CO)O[C@@]2(CO)CN1Cc1ccc(-c2cccc(Cl)c2)cc1	.	3%	.	.	.	2.3µM*	.	2.5µM*	-6%	?	?	?	.
